DAX1 inh-1 = inhibits human nuclear receptor DAX1; P51843; HEK293 Gal4-DAX1 luciferase reporter, luminescence; inhibition, % at 6.75 µM; 340,000 compounds, 0.99% hits; AID 504766;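 active = inhibition above the mean over all tested compounds plus 3 SD, cut at about 4.2% in these data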;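 also: inhibition shows as a rise in luminescence from relieved DAX1 repression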
Target sequence (P51843 207-470 limits assumed): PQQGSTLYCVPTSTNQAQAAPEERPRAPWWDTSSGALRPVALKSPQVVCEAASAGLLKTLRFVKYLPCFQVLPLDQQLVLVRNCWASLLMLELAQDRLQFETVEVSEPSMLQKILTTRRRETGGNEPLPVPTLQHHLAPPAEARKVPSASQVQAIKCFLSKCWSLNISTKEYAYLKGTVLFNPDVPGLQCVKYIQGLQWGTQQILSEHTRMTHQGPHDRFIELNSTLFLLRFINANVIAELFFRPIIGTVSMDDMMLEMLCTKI
ssDAF12 agonist = activates DAF-12 receptor from parasite S. stercoralis; HEK293 ssDAF-12/GRIP1 lit1-tk-luc reporter, luminescence; % of 3 µM dafachronic acid response; activation, % at 6.8 µM; 370,000 compounds, 1% hits; AID 652126;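 active = activation above the mean over all tested compounds plus 3 SD, cut at about 0.9% in these data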
Wee1 stabilizer = blocks degradation of human Wee1 kinase; P30291; HeLa Luc-Wee1K328M stability, luciferase luminescence; 100% = proteasome inhibitor MG132 effect; reporter increase, % at 5 µM; 220,000 compounds, 1.2% hits; AID 1321;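 active = activation above the mean of all tested compounds plus 3 SD, set per screening run, cut at about 8.8% in these data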;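 also: cells exposed to compound for 20 h before luminescence read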
DAX1 inh-2 = inhibitors of DAX1 repression of SF-1 activated StAR promoter; inhibition, % at 6.8 µM; HEK293T StAR-luciferase reporter, SF-1/DAX-1 repression relief; 370,000 compounds, 1.1% hits;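 active = inhibition above the mean over all tested compounds plus 3 SD, cut at about 3.6% in these data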;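 also: higher inhibition means more luminescence from relief of DAX-1 repression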
hgDAF12 agonist = hgDAF-12 agonism, primary luciferase screen; 370,000 compounds, 1.8% hits; HEK293 GAL4-hgDAF12 UAS-luciferase reporter, agonist luminescence; normalized to butyrate control; activation, % at 6.8 µM;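 active = activation above a cutoff set at the mean of all screened compounds plus 3 SD, cut at about 10% in these data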
hcDAF-12 act = H. contortus DAF-12 activation, primary screen | activation, % at 6.8 µM | HEK293 hcDAF-12 lit1-tk-luc reporter, luminescence; 0% DMSO, 100% Δ7-dafachronic acid | AID 652067 | 370,000 compounds, 1.4% hits;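 active = activation above the mean of all tested compounds plus 3 SD, cut at about 5.5% in these data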
A number is an active result; i = inactive; nt = no result shown; ! = a repeat was not active. Most compounds without a hit are left out; they make up all but 4.6% or so of the library.

SMILES	DAX1 inh-1	ssDAF12 agonist	Wee1 stabilizer	DAX1 inh-2	hgDAF12 agonist	hcDAF-12 act
CCCCCCCCN1C(=O)[C@@H](CC(=O)NCc2cccs2)C[C@@]2(C(=O)OC)C1=C[C@H](C(C)C)O[C@@H]2C1CC1	nt	i	nt	i	i	i
CCOc1ccc(/C=C/C2=NNC(=O)CC2)cc1	i	i	i	i	11.4	i
Cc1cc(C(=O)CSc2nnc(-c3ccncc3)n2-c2ccccc2)c(C)n1C	7.4	i	i	i	i	i
COc1cccc(/C=C2\SC(N)=NC2=O)c1OS(=O)(=O)c1ccccc1	i	1.1	i	i	i	i
Cc1cccc(/C=N\NC(=O)c2csnn2)c1	i	i	i	i	i	i
O=C(Nc1ncc(Cc2ccccc2)s1)C1COc2ccccc2O1 (configuration not stated)	i	i	i	4.2	11	i
COc1ccc(/C=C(\C#N)C(=O)OCC(=O)NC(C)c2ccccc2)cc1 (configuration not stated)	i	i	i	i	i	i
CCOC(=O)C1(Cc2ccccc2Cl)CCN(C(=O)c2cc(C)on2)CC1	i	i	nt	i	i	i
CCCc1cc(C(=O)Nc2cc(OC)ccc2OC)cs1	i	1.2	nt	i	i	i
Cc1cccc(-n2ncc3c(Nc4ccc(F)cc4)ncnc32)c1	i	i	nt	i	i	i
COc1ccc(CCCC(=O)O)c(C)c1	i	1.5	i	i	i	i
CCOC(=O)C(=O)c1csc(NC(=O)CCSc2ccc(C)cc2)n1	4.4	i	i	i	i	i
CN(CC(=O)Nc1ccc(F)cc1)C(=O)COC(=O)CN1C(=O)NC2(CCCC2)C1=O	i	i	nt	i	i	5.8
CCCCNc1c(-c2ccc(-c3cccc(Cl)c3)cc2)nc2ccccn12	i	i	nt	i	11!	i
Cc1nn(Cc2ccccc2)c(C)c1CNC(=O)CN=C1NS(=O)(=O)c2ccccc21	i	i	nt	i	i	i
COC(=O)c1c(C)oc(C)c1S(=O)(=O)N1CCCCC1	i	i	i	i	i	i
CCOC(=O)C1(Cc2cccc(F)c2)CCN(CC(O)CO)CC1 (configuration not stated)	i	i	10.3	i	i	i
Cc1cc(NC(=O)c2ccoc2C)ccc1Br	i	i	nt	3.7	i	i
Cc1ccccc1NC(=O)CN(C)S(=O)(=O)c1ccc2c(c1)n(C)c(=O)c(=O)n2C	i	i	nt	i	i	i
COc1cccc(-n2c([S-])c(C(=O)Nc3ccc(S(=O)(=O)N4CCOCC4)cc3)[n+]3cc(C(N)=O)ccc23)c1	4.2	i	i	i	i	i
CN(C)S(=O)(=O)c1ccc(-c2cn3ccccc3n2)cc1	i	i	i	i	i	i
CS(=O)(=O)N1CCN=C1SCc1ccc([N+](=O)[O-])cc1	i	i	9.1	i	i	i
c1csc(-c2noc(CN3CCN4CCCC4C3)n2)c1 (configuration not stated)	i	i	i	i	i	i
CCCCCc1ccc(-c2nnc(N)s2)cc1	i	i	i	i	i	i
COc1ccc(C(=O)NN=C2CCCC2)cc1	i	i	nt	i	i	i
SMILES	DAX1 inh-1	ssDAF12 agonist	Wee1 stabilizer	DAX1 inh-2	hgDAF12 agonist	hcDAF-12 act
Cc1cc(N2CCN(C(c3ccnc4ccccc34)c3nnnn3-c3c(C)cccc3C)CC2)c2ccccc2n1 (configuration not stated)	nt	i	nt	i	i	i
O=C(NC1CCCCC1)c1cc(Cl)nc2ccccc12	i	i	i	i	i	i
Clc1ccc(CSc2nnc(-c3ccccn3)n2Cc2cccs2)cc1Cl	nt	i	nt	4.2	i	i
Cc1cccc(NC(=O)CN(C)S(=O)(=O)c2ccc3c(c2)n(C)c(=O)c(=O)n3C)c1C	i	i	nt	i	i	6.1
Cc1cc(O)c(C(C)C)cc1NC(=O)c1cccc(Cl)c1	i	i	9.5	i	i	i
Cn1c(=O)c(-c2ccccc2N)nc2ccccc21	i	i	i	i	i	6.3
Cc1ccc(NC(=O)c2csc(-c3ccccc3)c2C)cc1	i	i	i	4.3	i	i
CCn1c(CSCc2ccccc2)n[nH]c1=S	i	i	9.1	i	i	i
Cc1cccc(C(=O)Nc2ccc(N3CCN(S(C)(=O)=O)CC3)cc2)c1	i	i	i	i	11.3	i
O=C(N/N=C/c1ccsc1)c1ccc2c(c1)OCO2	i	i	nt	i	i	i
COC(=O)[C@]12C[C@H](CC(=O)NCCc3ccccc3OC)C(=O)N(Cc3cccc4ccccc34)C1=C[C@H](C(C)(C)C)O[C@@H]2C	nt	i	nt	i	i	i
Cc1c(N=C2C=CC(=O)c3ccccc32)c(=O)n(-c2ccccc2)n1C	i	1.4	i	i	i	i
CCOc1cc(/C=C(\C#N)c2nc3ccccc3[nH]2)ccc1OC(C)C(=O)O (configuration not stated)	i	i	nt	i	i	i
COCCNc1cnn(-c2ccccc2)c(=O)c1Cl	4.9	i	nt	i	i	i
CC(=O)Nc1ccc(NC(=S)NC(=O)C2CC2)cc1	i	i	nt	i	i	i
CC(NC(=O)NC12CC3CC(CC(C3)C1)C2)C1CCCO1 (configuration not stated)	7.2	i	i	i	i	i
CCCN1C(=O)C(NC(=O)c2ccncc2)(C(F)(F)F)C2=C1CC(C)(C)CC2=O (configuration not stated)	i	0.9	i	i	i	i
CC1CCCCC1NC(=O)c1cc2ccccc2o1 (configuration not stated)	i	i	i	i	10.6	i
CN(C)c1ccc(C(=O)c2ccccc2)cc1	i	2.0	i	i	i	i
CCc1cccc2c(C(=O)CN3C(=O)NC4(CCCCC4)C3=O)c[nH]c12	i	i	nt	3.9	i	i
CCN(CC)c1ccc(C(=O)NNC(=O)Cn2c(=O)cnc3ccccc32)cc1	i	i	nt	i	i	i
O=C(COC(=O)CN1C(=O)NC2(CCCC2)C1=O)Nc1ccccc1C(F)(F)F	12.0	i	nt	i	i	i
CC(=O)Nc1ccc(-c2ccnc3c2CC(C(=O)NCc2cccc(Cl)c2)O3)cc1 (configuration not stated)	nt	i	nt	i	i	i
CN(c1ncc(C(F)(F)F)cc1Cl)N1C(=O)c2cccc(N)c2C1=O	i	i	10	i	i	i
CCOC(=O)C1CCN(C(=O)COC(=O)CSc2ccccc2C)CC1	i	i	nt	i	i	i
CS(=O)(=O)Cc1ccc(C(=O)NC2CCN(Cc3ccccc3)C2)cc1 (configuration not stated)	4.2	i	nt	i	i	i
O=C1C=CC(=Nc2ccc3c(c2)Cc2cc(F)ccc2-3)O1	i	i	nt	i	13	i
O=C(CSc1n[nH]c(=O)[nH]c1=O)Nc1ccc2c(c1)C(=O)c1ccccc1C2=O	i	i	i	i	i	i
Nc1c(Cl)cc(C2=NCCn3nc4cc([N+](=O)[O-])ccc4c32)cc1Cl	i	i	nt	i	i	5.8
Cc1ccc2oc(-c3cccc(NC(=O)/C=C/c4cccc([N+](=O)[O-])c4)c3C)nc2c1	i	i	i	i	i	6.2

Screening results deposited in PubChem BioAssay by The Scripps Research Institute Molecular Screening Center.
